PubChem BioAssay (NCATS)
Inconclusive results are not listed. The source made the active and inactive calls. Unless noted, the call rests on the fitted dose curve; in most records, active means well fitted curve in either direction with a large enough effect (not every such curve was filed as active); inconclusive means small, poorly fitted or top-dose-only effect, or another doubt; inactive means flat fitted curve, though single readings scatter.

What was measured:
[1] = AP1 Signaling Pathway (AID 357); conditions: ME-180 AP-1-bla reporter, EGF-induced, beta-lactamase ratio, 5 h; at 17.2 µM (top of the series) unless noted;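 further: ME-180 reporter cells stimulated with EGF at its EC50 level; on the % scale 0 is the no-effect control and ±100 the full control effect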
Method in brief: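 First, ME-180 AP-1-bla cells were cultured overnight at 37 °C in low-serum Opti-MEM. Next, titrated compounds with EC50 EGF were incubated 5 hours. Finally, CCF4 was added for 2.5 hours and the 460/530 nm ratio recorded.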

[2] = NFAT Signaling Pathway (AID 444); conditions: Jurkat NFAT-bla M1, carbachol, beta-lactamase ratio, 5 h; at 17.2 µM (top of the series) unless noted;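 further: carbachol stimulus at about its EC50 of 1 µM final; on the % scale 0 is the no-effect control and ±100 the full control effect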
Method in brief: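 Jurkat cells with NFAT-driven β-lactamase reporter and co-expressed M1 receptor, stimulated with carbachol (final 1 uM, ~EC50), compound titration, 5 h at 37 °C. CCF4 loaded 1 h at RT; 460/530 nm ratio gave %activity and AC50.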

[3] = Stat Signaling Pathway (AID 446);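 further: ME-180 cervical cancer cells given 40 pM IL-6 alongside compound; SIE-controlled beta-lactamase reporter measured as 460/530 nm FRET emission ratio; on the % scale 0 is the no-effect control and ±100 the full control effect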
Method in brief: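 Emission at 460 and 530 nm (excitation 405 nm) reports SIE-controlled beta-lactamase in ME-180 cells. Cells received compound with 40 pM IL-6 for 5 hrs at 37 C; data scaled between 300 pM IL-6 and 125 nM JAK-inhibitor controls.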

[4] = target: Glucocorticoid receptor (Homo sapiens) (UniProt P04150); assay: GR-GFP Redistribution (AID 450;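 active means compounds whose dose series gives a full or clear partial fitted curve of increased nuclear translocation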; further: potency means the concentration at half of the fitted maximal effect); conditions: U2OS GR-GFP nuclear translocation, laser cytometry, 2 h
Sequence of Glucocorticoid receptor (Homo sapiens) (P04150 whole entry, looked up): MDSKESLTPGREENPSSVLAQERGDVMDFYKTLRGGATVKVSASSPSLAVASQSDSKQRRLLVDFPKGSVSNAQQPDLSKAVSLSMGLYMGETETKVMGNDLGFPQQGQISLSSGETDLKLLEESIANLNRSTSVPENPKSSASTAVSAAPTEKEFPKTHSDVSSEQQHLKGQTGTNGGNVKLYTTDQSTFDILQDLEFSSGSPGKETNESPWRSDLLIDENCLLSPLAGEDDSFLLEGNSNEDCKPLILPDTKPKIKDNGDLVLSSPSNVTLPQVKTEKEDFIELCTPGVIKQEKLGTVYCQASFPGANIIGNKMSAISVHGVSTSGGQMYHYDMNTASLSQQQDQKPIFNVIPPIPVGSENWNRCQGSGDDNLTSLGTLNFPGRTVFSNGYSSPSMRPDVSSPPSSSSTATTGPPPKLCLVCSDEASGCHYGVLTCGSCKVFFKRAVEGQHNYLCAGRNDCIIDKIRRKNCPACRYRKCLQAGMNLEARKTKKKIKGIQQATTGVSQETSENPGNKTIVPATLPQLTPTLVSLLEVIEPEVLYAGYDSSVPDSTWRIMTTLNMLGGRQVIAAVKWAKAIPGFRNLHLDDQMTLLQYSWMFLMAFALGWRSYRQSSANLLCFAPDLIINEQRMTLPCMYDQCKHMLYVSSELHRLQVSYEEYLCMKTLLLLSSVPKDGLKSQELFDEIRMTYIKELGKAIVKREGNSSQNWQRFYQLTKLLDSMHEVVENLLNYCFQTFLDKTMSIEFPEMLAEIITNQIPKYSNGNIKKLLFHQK

[5] = qHTS Assay for Identification of Small Molecule Agonists for Hypoxia Response Element Signaling Pathway (AID 914; active means well fitted activation curve with a large enough effect in the signal ratio, with a control signal flat, not every such curve was filed as active; the % refers to the signal ratio; further: % of control where 0% means no effect); conditions: ME-180 HRE-bla reporter, beta-lactamase ratio, CoCl2, 17 h; activation: active compounds read high
Method in brief: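 HRE-bla ME-180 assay for agonist-like enhancement of an EC50 CoCl2 stimulus: 17 h at 37 degrees Celsius, CCF4 for 2.5 h, ratiometric 460/530 nm signal converted to %Activity and fitted to AC50.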

[6] = target: Mitogen-activated protein kinase 10 (Mus musculus) (UniProt Q61831); assay: JNK3 AlphaScreen Assay (AID 530);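 further: kinase came from lysate of stimulated human HepG2 cells; signal reports phosphorylation of biotinylated GST-cJun 1-79 at Ser73 with 10 µM ATP; on the % scale 0 is the no-effect control and ±100 the full control effect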
Method in brief: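 HepG2 lysate (IL-1b/TNFa pre-activated) + biotin-GST-cJun 1-79 + anti-pSer73 cJun; cpd titration, 15 min RT; ATP 10 uM start; Tris pH 7.6, MgCl2, DTT, vanadate; beads in EDTA buffer; AlphaScreen.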

[7] = target: 3',5'-cyclic-AMP phosphodiesterase 4B (Homo sapiens) (UniProt Q07343); assay: qHTS Assay for Inhibitors of PDE-IV (AID 607; active means well fitted activation curve with a large enough effect in the main read-out, with a control signal flat, not every such curve was filed as active; further: % of control where 0% means no effect)
Sequence of 3',5'-cyclic-AMP phosphodiesterase 4B (Homo sapiens) (Q07343 whole entry, looked up): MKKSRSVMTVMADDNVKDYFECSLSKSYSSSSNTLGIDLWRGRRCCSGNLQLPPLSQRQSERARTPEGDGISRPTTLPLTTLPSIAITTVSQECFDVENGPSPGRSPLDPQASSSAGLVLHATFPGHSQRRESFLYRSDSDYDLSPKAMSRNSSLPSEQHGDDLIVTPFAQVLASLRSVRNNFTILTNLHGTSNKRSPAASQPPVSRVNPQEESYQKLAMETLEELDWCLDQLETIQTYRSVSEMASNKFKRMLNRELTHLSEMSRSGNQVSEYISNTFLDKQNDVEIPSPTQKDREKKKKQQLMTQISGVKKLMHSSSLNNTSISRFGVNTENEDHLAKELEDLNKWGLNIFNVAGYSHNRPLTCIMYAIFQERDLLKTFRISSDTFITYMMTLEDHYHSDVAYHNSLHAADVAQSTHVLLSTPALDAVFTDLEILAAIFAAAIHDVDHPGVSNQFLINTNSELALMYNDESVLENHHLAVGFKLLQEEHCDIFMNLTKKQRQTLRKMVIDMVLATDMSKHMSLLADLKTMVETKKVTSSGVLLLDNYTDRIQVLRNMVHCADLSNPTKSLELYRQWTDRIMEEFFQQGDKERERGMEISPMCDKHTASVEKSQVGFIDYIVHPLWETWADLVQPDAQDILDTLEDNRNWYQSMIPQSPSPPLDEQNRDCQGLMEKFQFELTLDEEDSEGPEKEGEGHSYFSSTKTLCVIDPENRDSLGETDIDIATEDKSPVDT
Method in brief: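 The readout is membrane depolarisation from a cAMP-sensing CNG channel, detected with a potential dye at ex 535/em 590. Cells were HEK293-derived (endogenous PDE-IV) at 1000 cells/well, titrated up to 22.9 uM final.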

[8] = target: Guanine nucleotide-binding protein G(i) subunit alpha-1 (Homo sapiens) (UniProt P63096); assay: qHTS Assay for Inhibitors of RGS12 GoLoco Motif Activity (Green Fluorophore) (AID 879; active means well fitted curve in the direction sought with a large enough effect; an effect the other way counts as inactive or inconclusive;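 further: 0% = labeled peptide with Gαi1 and full inhibition = labeled peptide alone without protein; negative values mean loss of peptide binding seen as reduced polarization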)
Sequence of Guanine nucleotide-binding protein G(i) subunit alpha-1 (Homo sapiens) (P63096 whole entry, looked up): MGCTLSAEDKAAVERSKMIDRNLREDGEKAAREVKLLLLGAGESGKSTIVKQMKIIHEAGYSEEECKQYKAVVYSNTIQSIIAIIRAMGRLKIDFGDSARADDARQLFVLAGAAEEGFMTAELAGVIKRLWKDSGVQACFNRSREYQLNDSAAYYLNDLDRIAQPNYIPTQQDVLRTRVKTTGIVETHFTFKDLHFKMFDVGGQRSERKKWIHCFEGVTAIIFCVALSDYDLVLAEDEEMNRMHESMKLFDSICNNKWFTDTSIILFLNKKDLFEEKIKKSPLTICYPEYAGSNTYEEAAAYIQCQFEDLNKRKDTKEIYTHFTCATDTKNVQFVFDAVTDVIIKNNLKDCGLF
Method in brief: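 A drop in FITC polarization marked displacement of the FITC-tagged RGS12 GoLoco peptide (10 nM) from Gαi1 (50 nM). Compounds were incubated 10 min at room temperature in Tris pH 7.5 buffer containing 150 mM NaCl, 0.1 mM GDP and 0.05% NP40; unlabeled peptide titration served as control.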

[9] = target: Cytochrome P450 3A4 (Homo sapiens) (UniProt P08684); assay: qHTS Assay for Activators of Cytochrome P450 3A4 (AID 885; active means well fitted curve in the direction sought with a large enough effect; an effect the other way counts as inactive or inconclusive; further: nearly all actives have a fitted effect of over 65% in size)
Sequence of Cytochrome P450 3A4 (Homo sapiens) (P08684 whole entry, looked up): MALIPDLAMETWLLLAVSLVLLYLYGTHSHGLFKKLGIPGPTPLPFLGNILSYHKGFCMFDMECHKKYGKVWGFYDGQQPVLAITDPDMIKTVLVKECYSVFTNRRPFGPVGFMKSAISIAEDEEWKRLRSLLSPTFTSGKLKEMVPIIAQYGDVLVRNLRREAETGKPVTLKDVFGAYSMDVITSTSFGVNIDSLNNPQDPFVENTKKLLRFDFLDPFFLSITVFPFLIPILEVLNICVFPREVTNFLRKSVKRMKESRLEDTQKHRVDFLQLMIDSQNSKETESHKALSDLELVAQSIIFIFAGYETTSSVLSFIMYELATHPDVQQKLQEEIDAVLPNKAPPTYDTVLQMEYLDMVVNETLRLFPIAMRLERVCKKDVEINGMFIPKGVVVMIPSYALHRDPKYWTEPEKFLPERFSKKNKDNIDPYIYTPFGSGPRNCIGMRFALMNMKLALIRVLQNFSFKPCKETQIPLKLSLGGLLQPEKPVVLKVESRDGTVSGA
Method in brief: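 Activators are scored by enhanced luminescence from CYP3A4 conversion of luciferin-PPXE (25uM, equal to KM) to luciferin, after 60 min at RT with an NADPH-regenerating system.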

[10] = qHTS Assay for Identification of Small Molecule Antagonists for NFkB Signaling Pathway (AID 895; active means well fitted inhibition curve with a large enough effect in the signal ratio, with a control signal flat, not every such curve was filed as active; the % refers to the signal ratio; further: on the % scale 0 is the no-effect control and ±100 the full control effect)
Method in brief: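 ME-180 NFkB-bla cells (beta-lactamase under NFkB response element), plated overnight, treated with compound then 10 pM TNF alpha (about EC50) for 5 hrs at 37 C. LiveBLAzer FRET read at 460/530 nm emission, 405 nm excitation.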

[11] = qHTS Assay for Identification of Small Molecule Agonists for Thrombopoietin (TPO) Signaling Pathway (AID 917; active means well fitted curve in the direction sought with a large enough effect; an effect the other way counts as inactive or inconclusive; further: on the % scale 0 is the no-effect control and ±100 the full control effect)
Method in brief: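 Stimulation at the TPO EC50 (26 pM final) was used to detect activators. Ba/F3 mouse cells bearing human TPO receptor and a luciferase reporter under the Glycoprotein IIb promoter were exposed to compounds for 24 hrs at 37 C.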

[12] = target: Pyruvate kinase PKM (Homo sapiens) (UniProt P14618); assay: qHTS Assay for Activators of Human Muscle Pyruvate Kinase (AID 954; active means well fitted curve in the direction sought with a large enough effect, not every such curve was filed as active;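 further: 0% = uninhibited enzyme and -100% = no enzyme or full thiadiazolimine inhibition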)
Sequence of Pyruvate kinase PKM (Homo sapiens) (P14618 whole entry, looked up): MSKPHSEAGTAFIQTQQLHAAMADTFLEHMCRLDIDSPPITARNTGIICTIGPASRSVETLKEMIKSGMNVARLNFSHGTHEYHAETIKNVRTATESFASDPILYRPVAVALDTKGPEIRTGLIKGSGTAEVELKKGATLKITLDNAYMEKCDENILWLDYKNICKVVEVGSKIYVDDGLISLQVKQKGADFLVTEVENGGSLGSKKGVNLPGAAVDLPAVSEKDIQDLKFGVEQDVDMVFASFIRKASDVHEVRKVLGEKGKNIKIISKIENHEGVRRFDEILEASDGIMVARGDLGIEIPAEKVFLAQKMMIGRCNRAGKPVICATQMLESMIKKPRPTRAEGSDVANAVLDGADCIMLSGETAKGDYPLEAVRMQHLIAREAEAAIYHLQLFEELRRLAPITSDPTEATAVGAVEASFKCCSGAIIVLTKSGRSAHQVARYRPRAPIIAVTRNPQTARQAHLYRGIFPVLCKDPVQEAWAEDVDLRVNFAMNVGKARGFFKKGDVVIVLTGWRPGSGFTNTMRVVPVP
Method in brief: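 PKM2, human, >95% pure, 0.1 nM; PEP 0.5 mM (Km), ADP 0.1 mM; 50 mM imidazole pH 7.2, 50 mM KCl, 0.01% Tween 20, 0.05% BSA; 1 h RT; luciferase luminescence readout.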

[13] = target: Alpha-galactosidase (Coffea arabica) (UniProt Q42656); assay: Counterscreen for Glucocerebrosidase Inhibitors: qHTS Assay for Coffee Bean alpha-Galactosidase at pH 4.5 (AID 957; active means well fitted curve in the direction sought with a large enough effect; an effect the other way counts as inactive or inconclusive;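 further: plate controls were enzyme alone for no effect and no enzyme for full effect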)
Sequence of Alpha-galactosidase (Coffea arabica) (Q42656 whole entry, looked up): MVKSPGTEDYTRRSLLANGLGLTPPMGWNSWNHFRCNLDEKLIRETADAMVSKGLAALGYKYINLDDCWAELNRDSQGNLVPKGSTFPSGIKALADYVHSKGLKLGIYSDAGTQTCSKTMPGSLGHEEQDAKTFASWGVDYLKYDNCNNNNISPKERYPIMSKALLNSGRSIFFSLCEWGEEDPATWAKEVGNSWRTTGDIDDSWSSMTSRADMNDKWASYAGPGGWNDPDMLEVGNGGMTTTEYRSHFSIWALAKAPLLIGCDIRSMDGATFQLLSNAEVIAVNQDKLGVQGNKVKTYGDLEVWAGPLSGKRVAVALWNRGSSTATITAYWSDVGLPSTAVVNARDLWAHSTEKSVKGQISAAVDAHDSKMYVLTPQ
Method in brief: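 Quantitative HTS of compounds (0.7 nM to 77 uM) against coffee bean alpha-galactosidase at pH 4.5, measuring 4-methylumbelliferone fluorescence released from 80 uM substrate.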

[14] = target: Alpha-galactosidase A (Homo sapiens) (UniProt P06280); assay: Counterscreen for Glucocerebrosidase Inhibitors: qHTS Assay for Human alpha-Galactosidase at pH 4.5 (AID 992; active means well fitted curve in the direction sought with a large enough effect; an effect the other way counts as inactive or inconclusive; further: 0% is about no effect)
Sequence of Alpha-galactosidase A (Homo sapiens) (P06280 whole entry, looked up): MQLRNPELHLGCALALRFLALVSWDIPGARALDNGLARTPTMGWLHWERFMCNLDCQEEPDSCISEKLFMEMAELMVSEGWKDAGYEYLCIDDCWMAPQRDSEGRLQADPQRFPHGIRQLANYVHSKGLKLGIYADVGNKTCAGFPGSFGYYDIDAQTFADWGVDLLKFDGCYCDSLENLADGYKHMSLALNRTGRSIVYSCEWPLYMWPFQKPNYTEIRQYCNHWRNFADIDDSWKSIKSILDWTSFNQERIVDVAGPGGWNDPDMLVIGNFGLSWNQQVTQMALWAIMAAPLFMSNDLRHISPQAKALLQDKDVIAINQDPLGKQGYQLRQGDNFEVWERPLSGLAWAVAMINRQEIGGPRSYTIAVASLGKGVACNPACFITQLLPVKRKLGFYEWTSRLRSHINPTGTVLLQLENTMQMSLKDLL
Method in brief: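 Fluorogenic 4-MU alpha-D-galactoside (80 uM) hydrolysis, 2 nM enzyme, pH 4.5 citrate buffer + 0.005% Tween-20; 20 min RT; NaOH/glycine pH 10 stop; Ex365/Em440. Compounds titrated 0.7 nM–77 uM; Hill-equation AC50.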

[15] = target: alpha-glucosidase (Oryza sativa, rice) (UniProt Q653V4); assay: Counterscreen for Glucocerebrosidase Inhibitors: qHTS Assay for Rice alpha-Glucosidase at pH 5.0 (AID 997; active means well fitted curve in the direction sought with a large enough effect; an effect the other way counts as inactive or inconclusive;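 further: 0% = full activity with enzyme and -100% = basal without enzyme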)
Method in brief: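 Endpoint fluorogenic assay at pH 5.0: compounds (0.7 nM to 77 uM) titrated against 4 nM rice enzyme and 400 uM 4-MU-alpha-glucoside for 20 min at room temperature; NaOH/glycine stop, read ex 365/em 440 nm, Hill-fitted AC50.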

[16] = target: Alpha-galactosidase (Coffea arabica) (UniProt Q42656); assay: Counterscreen for Glucocerebrosidase Inhibitors: qHTS Assay for Coffee Bean alpha-Galactosidase at pH 5.9 (AID 998; active means well fitted curve in the direction sought with a large enough effect; an effect the other way counts as inactive or inconclusive;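 further: plate controls were uninhibited enzyme for no effect and no-enzyme basal signal for full effect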)
Method in brief: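 Enzyme 2 nM + cpd (0.7 nM–77 uM titration) + 4-MU-alpha-Gal 80 uM, pH 5.9 citrate/Tween-20, RT 20 min, NaOH/glycine stop pH 10, fluor 365/440. Normalized to no-enzyme and full-activity controls; Hill-fit AC50.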

[17] = target: Muscarinic acetylcholine receptor M1 (Rattus norvegicus) (UniProt P08482); assay: qHTS Assay for Antagonists of Acetylcholine Muscarinic M1 Receptor: Measurement of IP-One Response (AID 944; active means well fitted curve in the direction sought with a large enough effect; an effect the other way counts as inactive or inconclusive; further: nearly all actives have a fitted effect of over 75% in size)
Sequence of Muscarinic acetylcholine receptor M1 (Rattus norvegicus) (P08482 whole entry, looked up): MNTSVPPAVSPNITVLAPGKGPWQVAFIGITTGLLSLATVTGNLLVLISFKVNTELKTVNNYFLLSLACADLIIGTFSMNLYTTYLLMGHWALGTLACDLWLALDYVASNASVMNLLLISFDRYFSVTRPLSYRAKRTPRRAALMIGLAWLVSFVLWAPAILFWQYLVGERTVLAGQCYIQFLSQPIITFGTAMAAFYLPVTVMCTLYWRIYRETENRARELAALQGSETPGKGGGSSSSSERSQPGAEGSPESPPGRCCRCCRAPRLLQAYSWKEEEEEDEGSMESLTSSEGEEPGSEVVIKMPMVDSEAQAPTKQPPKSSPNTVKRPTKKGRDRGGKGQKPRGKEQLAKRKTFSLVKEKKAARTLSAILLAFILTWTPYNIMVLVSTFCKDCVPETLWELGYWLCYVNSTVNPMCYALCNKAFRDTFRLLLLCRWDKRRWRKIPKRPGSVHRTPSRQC
Method in brief: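 Antagonism was measured as loss of carbachol-driven (EC80) IP1 accumulation in CHO cells carrying rat M1, using a homogeneous IP-One TR-FRET kit read at 620 and 665 nm.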

CNCCc1nc(N)n[nH]1
inactive: activity change, negative = inhibition [1] 16.9% | activity change, negative = inhibition [2] -10.7% | outcome [3] | Potency [4] > 20.6 µM | activation [5] 12.1%

CC1(C)CC(n2[nH]c(=O)c3c2NC(=O)CSC3c2ccccc2)CCO1 (stereo unspecified)
inactive: activity change, negative = inhibition [1] 0.712% | activity change, negative = inhibition [2] -1.52% | outcome [3] | Potency [4] > 20.6 µM | activation [5] 18.8%

CCC(=NCCOc1ccc(Cl)cc1)c1c(O)n(C)c(=O)n(C)c1=O
inactive: activity change, negative = inhibition [1] -1.65% | outcome [3] | Potency [4] > 20.6 µM

COCCOC(=O)C1=C(N)Oc2c(c(=O)oc3ccccc23)[C@@]12C(=O)Nc1ccccc12
inactive: activity change, negative = inhibition [1] 10.2% | activity change, negative = inhibition [2] -5.71% | outcome [3] | Potency [4] > 20.6 µM | activation [5] -0.572%

CCCCc1nc(N2CCNCC2)c(C#N)c2c1CSC(C)(C)C2
inactive: activity change, negative = inhibition [1] 3.85% | outcome [3] | Potency [4] > 20.6 µM

C[N+]1(C)CCO[C@@](O)(c2ccc(-c3ccc([C@]4(O)C[N+](C)(C)CCO4)cc3)cc2)C1
inactive: activity change, negative = inhibition [1] -2.41% [at 38 µM] | activity change, negative = inhibition [2] -10.8% [at 38 µM] | outcome [3] | Potency [4] > 46 µM | outcome [6] | outcome [7] | Potency [8] | Potency [9] | Potency [10] | outcome [11] | outcome [12] | outcome [13] | outcome [14] | outcome [15] | outcome [16]

Cn1c(O)c(C=NC2CCN(Cc3ccccc3)CC2)c(=O)n(C)c1=O
inactive: activity change, negative = inhibition [1] -11.6% | outcome [3] | Potency [4] > 20.6 µM

C/C(Cl)=C/CC1(CN2CCCC2=O)C(=O)NC(=O)NC1=O
inactive: activity change, negative = inhibition [1] -3.48% | activity change, negative = inhibition [2] 1.12% | outcome [3] | Potency [4] > 20.6 µM | activation [5] 3.38%

CC(=O)[C@@H]1CC[C@@H]2[C@H]3CC[C@H]4C[C@@H](O)CC[C@]4(C)[C@@H]3C(=O)C[C@]21C
inactive: activity change, negative = inhibition [1] -0.27% [at 38 µM] | activity change, negative = inhibition [2] -2.4% [at 38 µM] | outcome [3] | outcome [7]

C=CCN1CC[C@@]23CCCC[C@@H]2[C@@H]1Cc1ccc(O)cc13
inactive: activity change, negative = inhibition [1] -10.4% [at 38 µM] | activity change, negative = inhibition [2] -24.3% [at 38 µM] | Potency [4] > 46 µM | outcome [6] | outcome [7] | Potency [8] | outcome [11] | Potency [17] | outcome [12] | outcome [13] | outcome [14] | outcome [15] | outcome [16]

CC1CCC(C(C)C)C(OP(N)(=O)c2ccccc2)C1 (stereo unspecified)
inactive: activity change, negative = inhibition [1] -1.85% | activity change, negative = inhibition [2] 16.1% | outcome [3] | Potency [4] > 20.6 µM | activation [5] -7.02%
